# Laboratory results published in ChEMBL document CHEMBL3988442, “University of Dundee, Small-Polar-MMV Screening Library” (2021).
# Where “and” joins values, the source holds several entries; their conditions need not be identical. Equal values may be shown once. The whole screen tested about 34,000 compounds, of which about 290 (0.85%) showed an effect of 50% or more. The full list was thinned out, with strong results kept by preference.
# Test system: Plasmodium falciparum
# Test: Plasmodium falciparum sporozoite viability assay
# Type: functional, organism-based
# Set-up: scale not given: in the data most compounds retested in dose-response had high values
Structure (SMILES),Percent Effect [%],Percent Effect (10 mM as filed; unlikely as a test dose)
Cl.Clc1ccc(-c2ccc(C3CNCCO3)nc2)cc1 (configuration not stated),–,88.25% and 80.55% and 85.69%
CC(C)(C)n1ncc2c1CCCC2NCc1ccc2ncccc2c1 (configuration not stated),–,67.83% and 75.52%
O=C(NCc1ccc2c(c1)OCO2)[C@H]1C=CCN1c1ncccn1,-8.12,–
CNC(=O)CN1CCC(c2cc(OC)cc(OC)c2)C1 (configuration not stated),-3.657,–
CN(C)c1ncc(-c2ccc(C(N)=O)cc2)c(C2CNCCO2)n1 (configuration not stated),-5.327,–
Cc1cnn(CC2CN(Cc3ccccn3)CCO2)c1 (configuration not stated),-1.077,–
O=C(NCCc1ccccc1)N1CCCCC1C1OCCO1 (configuration not stated),–,-48% and -64.36%
CC(C)c1ncc2c(n1)CN(Cc1nc(-c3ccoc3)no1)CC2,–,11.99% and 7.268% and 10.61%
CCc1cnc(N2CCc3cc(C(=O)NC)c(N(C)C)nc3CC2)nc1.O=C(O)C(F)(F)F,0.8439,–
Cc1c(-c2cc(C(=O)N3CCc4ncc(Cl)cc4C3)on2)cnn1C,3.017,–
Cc1[nH]ccc1C(=O)Nc1cccc(CN2CCC(O)CC2)c1,11.84,–
O=C1COc2cc(OC[C@@H]3CCCN4CCCC[C@H]34)ccc21,-3.094,–
Cn1cc(-c2nc(CN3CCc4c(ncn4C)C3)cs2)cn1,–,16.12% and 15.46% and 16.04%
c1ccc2oc(CN3CCCC3c3noc(C4CC4)n3)nc2c1 (configuration not stated),8.668,–
COc1cccc(Nc2nc(C3CCCNC3)c3sc(C)c(C)n23)c1.Cl (configuration not stated),–,4.856% and 5.657% and 12.75%
COc1cccc(OCC2CCCN(C3CCN(C(C)=O)CC3)C2)c1 (configuration not stated),–,-11.14% and -12.8% and -12.12%
CCc1ccc(-c2cc(C(F)(F)F)nc(N3CCC(N)CC3)n2)cc1,–,67.54% and 55.39%
CN(CCc1ccccc1)Cc1c(C2CCNCC2)[nH]c2ncccc12.Cl,-0.2567,–
COc1cccc(Nc2nc(C3CCNCC3)c3sc(C)c(C)n23)c1.Cl,–,77.36% and 36.71% and 52.33%
O=C(C1CCOC1)N1C[C@H]2CN(Cc3cccc(F)c3)C(=O)[C@H]2C1 (some centres not stated),12.32,–
O=C(CN1CCCS1(=O)=O)Nc1ccc(OC2CCCC2)cc1,-4.929,–
CC(C)(C)n1ncc2c(=O)n(CC(=O)NCc3ccccc3)cnc21,–,92.95% and 84.04%
O=C(NCc1nn(-c2ccccc2)c2c1CCC2)NCC1COCCO1 (configuration not stated),13.65,–

Structure (SMILES),Percent Effect [%],Percent Effect (10 mM as filed; unlikely as a test dose)
CC(=O)NC1CCCN(C(=O)Nc2nnc(C(C)C)s2)C1 (configuration not stated),–,68.35% and 80.73%
COc1ccc(CN2C[C@@H]3OCCN(C)[C@@H]3C2)cc1.O=C(O)C(F)(F)F,-4.875,–
Cc1cn2c(n1)CCC(NC(=O)c1[nH]ncc1Br)C2 (configuration not stated),-6.244,–
Cc1cnn(CCNCc2nnc(C3CC3)o2)c1,9.956,–
O=C(CC1CC1)N1Cc2nccn2CC(Cn2ncccc2=O)C1 (configuration not stated),1.18,–
O=C(NCCCO)c1cnc(-c2ccccc2)nc1O,-8.71,–
Cc1nc2cc(-c3nccn3C)nn2c(N2CCCC2)c1C,12.19,–
Cc1nn(CC(C)C)c(N(C)C)c1CNCc1ccc2c(c1)OCO2,-0.9874,–
CC(CNC(=O)c1cc(N2CCNC2=O)ccc1F)c1ccccc1 (configuration not stated),–,35.08% and 63.14%
Cn1ncc2ccc(C3CCCN(C(=O)Cc4cccs4)C3)nc21 (configuration not stated),10.94,–
CCOC(=O)CSc1ccc(-c2nc(C)no2)cn1,–,-0.4631% and 0.4035%
COc1ncccc1CN1CCC2(CC1)CC(OCC1CC1)CO2.O=C(O)C(F)(F)F (configuration not stated),8.839,–
CCc1noc(CN(Cc2ccc3c(c2)OCO3)C2CCCC2)n1,–,55.13% and 62.45% and 59.26%
Cc1cnccc1-n1nc(C(C)C)nc1CS(C)(=O)=O,–,82.57% and 75%
Cc1cc(C(=O)N[C@@H]2CCC[C@@H](N3CCOCC3)[C@@H]2O)no1,7.233,–
c1coc(-c2noc(CN3CCc4c(ncn4C4CC4)C3)n2)c1,–,9.104% and 3.38%
CC(C)Nc1nc(O)cc(C2CC(=O)N(Cc3ccccn3)C2)n1.Cl (configuration not stated),10.31,–
CC(C)OCCCN(Cc1ccncc1)Cc1cc(F)cc(F)c1.Cl,11.64,–
Cc1c[nH]nc1C1CCN(C(=O)C2CCOCC2)C1 (configuration not stated),-9.491,–
CN(CC(=O)NCc1ccco1)Cc1nc2c(s1)CCCC2,–,18.7% and 19.42%
Cn1cc(CN2CC[C@H](O)[C@@H]2Cc2ccncc2)cn1,14.17,–
COc1cccc(-c2ncc(CN3C[C@@H]4CC[C@H](C3)N(C)C4=O)s2)c1,–,84.86% and 76.95%
O=C(c1cc(Cl)c[nH]1)N(CCCO)Cc1cccnc1,-9.649,–

Structure (SMILES),Percent Effect [%],Percent Effect (10 mM as filed; unlikely as a test dose)
CC(C)n1nc2c(cc1=O)CN(c1nc3ccccc3s1)CC2,–,66.67% and 52.43% and 41.91%
CC/N=c1\nc(NCC)nc2n1C(O)(Nc1cc(C)ccc1C)CS2 (configuration not stated),–,-7.651% and -13.62%
Cc1nc(COC[C@@]23CCC[C@@H]2CN(Cc2cnn(C)c2)C3)cs1,2.977,–
COc1ccncc1NC(=O)c1[nH]nc(C(C)C)c1Br,–,41.3% and 28.4%
CN(C)C(=O)CN1CCCCC1c1nc(N)ncc1-c1ccc(Cl)cc1 (configuration not stated),-1.537,–
O=C(C1CCOCC1)N1CCc2ncc(CN3CCCCC3)n2CC1,-3.866,–
Cc1nc(-c2nnc[nH]2)sc1C(=O)N1CCCC1c1ccsc1 (configuration not stated),7.018,–
Cc1ccc(C(O)CN2CCN(Cc3nccn3C)CC2)cc1C (configuration not stated),1.122,–
CCC(=O)N1CC[C@H](O)[C@@H]1Cc1ccccc1,-1.986,–
Cc1ccc(C(=O)NCC(O)c2cccc(F)c2)c(=O)[nH]1 (configuration not stated),-4.578,–
CCOCC1c2c(cnn2C)CCN1C(=O)c1cc(C)on1.O=C(O)C(F)(F)F (configuration not stated),15.94,–
COc1cccc(-c2noc(C3CCN(Cc4cn(C)nc4C)C3)n2)c1 (configuration not stated),–,82.7% and 74.22% and 69.73%
Cc1cccc(-c2noc(CN3CC(n4cc(C)cn4)C3)n2)c1,-1.145,–
Cc1cnc(N(C)Cc2cnc3ccccc3n2)nc1N(C)C,–,42.78% and 58%
Cc1cccc(NC(=O)c2cncc(C3CCNCC3)n2)n1,3.261,–
CCc1ccc(CN2CCCCC2c2n[nH]cc2-c2cc(C)no2)cc1.Cl (configuration not stated),–,63.83% and 48.62% and 58.14%
CN(C)c1nc2c(c(N3CCc4ccccc4C3)n1)CCNC2,6.667,–
Cc1cc(C)nc(C2CCN(C(=O)c3cnc(N(C)C)nc3)C2)n1 (configuration not stated),-0.8427,–
CC(C)n1cnc(-c2nc(C(=O)NC3CC3)c3ccccn23)c1,6.582,–
CCn1c(N)nc2cc(C(=O)NCCc3nnc(C)s3)cnc21,–,-8.165% and -11.66%
CCOc1ncccc1NC(=O)Nc1c(C)nn(C(C)C)c1C,2.999,–
CCc1nnc(CN2CCOC(Cn3cccn3)C2)o1 (configuration not stated),11.86,–
Cc1nc[nH]c1CN1CCCC12CCN(c1nc3ccccc3s1)CC2,–,73.34% and 82.13%

Structure (SMILES),Percent Effect [%],Percent Effect (10 mM as filed; unlikely as a test dose)
CC(C)n1nnc(CC(=O)NCC2(c3ccccc3F)CCCC2)n1,17.65,–
COc1ccc(C(CO)NC(=O)Nc2cccc(F)c2)cc1 (configuration not stated),–,72.06% and 80.87%
CC(=O)N1N=C(c2ccccc2)OC1C(=O)NCCc1ccc(O)cc1 (configuration not stated),3.916,–
CCN1CCN(CCCNc2ncccn2)CC1,-11.01,–
Cc1cc(CC2COCCN(CCc3ccccc3)C2)ncn1 (configuration not stated),5.745,–
CC(=O)Nc1nc(C(=O)N2CCCC(c3cc(C)[nH]n3)C2)cs1 (configuration not stated),3.993,–
CCn1c(N)nc2cc(C(=O)NCCc3ccccc3F)cnc21,–,83.82% and 65.98%
CN(C)C(=O)NC1COC2(CCN(Cc3ccccc3)CC2)C1.O=C(O)C(F)(F)F (configuration not stated),–,-6.642% and -9.604% and -2.422%
COc1ccc2cc(C3CN(C(=O)CCNC(C)=O)CCO3)ccc2c1 (configuration not stated),–,97.44% and 100.2% and 98.47%
CS(=O)(=O)NC1CCCN(C(=O)NCc2ccoc2)C1 (configuration not stated),4.932,–
O=C(Nc1ccc(N2CCCC2)nc1)N1CCc2ccccc2C1,–,79.37% and 82.46% and 84.57%
CCOc1ccc(C(=O)N2CCCC(n3ccnc3C)C2)cc1OC (configuration not stated),0.3069,–
Cc1ccc(Nc2nccc(C3CCN(C(=O)CO)C3)n2)nc1 (configuration not stated),–,-6.369% and -30.39% and -30.26%
CCOC(=O)CN1CCC2(CC1)CC(=O)c1ccc(OC)cc1O2,-0.03409,–
c1cc(-c2noc([C@@H]3Cc4nc[nH]c4CN3)n2)ccn1,–,-0.1591% and 11.18%
Cl.Clc1ccccc1CN1CCc2nc(C3CCCNC3)ncc2C1 (configuration not stated),2.109,–
Cc1ccc(Sc2ccc(N3CCC(C(=O)O)CC3)nn2)cc1,–,64.84% and 62.96%
CC(=O)Nc1ncc(S(=O)(=O)Nc2cccc(F)c2)s1,–,-17.58% and -16.77%
O=C(NCCc1ccccc1)N1CCC(C2OCCO2)CC1,–,28.36% and 65.96%
Cc1csc(CNCC(C)c2nc3ccccc3o2)n1 (configuration not stated),10.3,–
Cc1csc(NC(=O)c2cnc(C3CCCN3)cn2)n1.Cl (configuration not stated),–,76.82% and 93.2% and 90.06%
Cc1nc(C)c(C(=O)OCCNc2ncccc2C#N)s1,25.07,–
O=C1NCCN2CCN(C(=O)Nc3ccc(-c4ccccc4)cc3)CC12 (configuration not stated),–,-23.97% and -24.61%
